The campaign covered roughly 1,100 compounds. About 540 (49%) were called active. Roughly 5% stayed inconclusive and do not appear here. No stated cut-off is given here; in the data, active means inhibition above about 54%; inconclusive means no clear call, values can overlap the other calls; inactive means below that. The set was probably picked from earlier hits. Only a sample is shown.

Data on 51 molecules can be found in PubChem BioAssay AID504592 (Broad Institute, 2011).

A short description of the assay: prion 5' UTR mRNA inhibition, cherry-pick retest (AID 504592). The following applies: cell-based prion protein 5' UTR reporter, plate reader; at 2.5 µM; hits give high values.
Regarding `COc1ccc(C2=Nn3c(nnc3-c3ccccc3OC)SC2)cc1OC1CCCC1`, the inhibition (usually the relative decrease from the control value, in per cent) is 79.2% (active).
For `Nc1ccc(OCC(O)C[n+]2ccc(CCS(=O)(=O)[O-])cc2)cc1` (stereo unspecified), the inhibition is -71.6% (inactive).
`CN(NC(=O)c1ccccc1F)c1nc(C(F)(F)F)nc2ccccc12`: the inhibition was 86.4% (active).
Turning to `Oc1ccc(N2CCN(C(=S)NCc3ccccc3)CC2)cc1`, the inhibition was -21.4% (inactive).
Regarding `Cc1ccc(S(=O)(=O)Nc2nc3ccccc3s2)cc1[N+](=O)[O-]`, the inhibition is 79.1% (active).
As for `COc1cc(OC)cc(C(=O)N[C@H](C(=O)Nc2nc3ccccc3[nH]2)C(C)C)c1`, the inhibition was 44.9% (inactive).
For the molecule `C=CCn1c(C)cc(C2=NNC(=NCC)SC2)c1C`, the inhibition is 95.3% (active).
Regarding `CC(C)(C)C1CCc2c(sc3nc(SCC(N)=O)nc(N)c23)C1` (stereo unspecified), the inhibition is -25.3% (inactive).
On to `CCCCNS(=O)(=O)CCNCc1ccccc1OC`, for which the inhibition is -14.3% (inactive).
The value for `CCC(C)Cn1c(O)cc2nn(-c3nc4ccccc4s3)c(=O)c-2c1C` (stereo unspecified) was 89.8% (active).
As to `COc1ccc(C(=O)Nc2ccccc2C(=O)N/N=C/c2ccc(O)c(OC)c2)cc1`, the inhibition is 71.2% (active).
For `Cc1ccc(-c2cccc([C@H]3[C@@H]4C=CC[C@@H](C)[C@@H]4C(=O)N3Cc3ccccc3)c2)cc1`, the inhibition is -13.7% (inactive).
The value for `Cc1ccc(/C=N/NC(=O)COc2ccccc2-c2ccccc2)cc1` was 87.8% (active).
`NC(=O)c1ccc(NC(=O)COC(=O)c2ccc([N+](=O)[O-])cc2)cc1`: the inhibition is 91.9% (active).
Regarding `O=C(Nc1ccc2c(c1)OCCO2)C1CCCC1`, the inhibition was 33.2% (inactive).
The result for `Cc1cc(Nc2ccccc2)n(C(=O)c2ccc(N)cc2)n1` reads 12% (inactive); that for `CN(c1ccc2nc3ccccc3c(=O)n2n1)C1CCCCC1`, 86.2% (active); that for `CC(=O)OC1C2(CC3N4C(=O)C5(CO)SSC4(CC31O)C(=O)N5C)OC(C)C(C)(C)C2=O` (stereo unspecified), 98.2% (active).
Regarding `COc1ccc(C(=O)/C=C/Nc2ccccn2)cc1`, the inhibition was 73.9% (active).
`CCn1c(=O)c(=O)[nH]c2c(=O)oc3ccc(S(=O)(=O)Nc4ccc(OC)cc4)cc3c21`: the inhibition is -6.15% (inactive).
`O=c1oc2ccccc2cc1-c1cn(-c2ccccc2)c(=S)[nH]1`: the inhibition is 86.9% (active).
Turning to `COc1cc([N+](=O)[O-])ccc1NC(=S)N1CCN(c2ccccn2)CC1`, the inhibition is -10.7% (inactive).
For the molecule `COc1ccc(OC)c(Cc2cnc3nc(N)nc(N)c3c2C)c1`, the inhibition was -3.64% (inactive).
Turning to `CSc1nc(-c2ccccc2)nc(C(Cl)Cl)n1`, the inhibition was 89.8% (active).
The value for `Cc1ccc2nc(-c3ccc(Br)cc3)cn2c1` was 40% (inactive); that for `Cc1ccc(-c2cn3cc(C)ccc3n2)cc1` was 89.9% (active).
For `O=C(C1=C[C@H](c2coc3ccccc3c2=O)C[C@H](OCc2ccc(CO)cc2)O1)N1CCN(Cc2ccccc2)CC1`, the inhibition is -63.6% (inactive).
Regarding `CCCOC(=O)c1[nH]c2c(c1C)C(=O)CC(c1cccs1)C2` (stereo unspecified), the inhibition is 88.2% (active).
Take `O=C(CN1C(=O)c2ccccc2S1(=O)=O)N1CCc2ccccc21`: the inhibition was 80% (active).
The result for `COc1ccccc1N1CCN(C(=O)c2cc(=O)c3cc(C)cc(C)c3o2)CC1` reads 91.6% (active); that for `CC1Cc2ccccc2N1C(=O)c1cc2sccc2n1Cc1ccccc1` (stereo unspecified), -33.3% (inactive); that for `O=C1[C@@H](c2ccccc2)[C@@H](c2ccccc2)N1c1cccnc1`, -4.06% (inactive).
Take `COc1cc(SC)ccc1C(=O)Nc1nc(C)cs1`: the inhibition is 79% (active).
In the case of `CC12CCC3C(CCC4CC(=O)CCC43C)C1CC(=NO)C2=O` (stereo unspecified), the inhibition was 0.372% (inactive).
On to `COC1C(O)C(C)OC(OC2CCC3(C=O)C(CCC4C3CCC3(C)C(C5=CC(=O)OC5)CCC43O)C2)C1O` (stereo unspecified), for which the inhibition was 91.9% (active).
With `OCC1(Cc2ccccc2)CCN(Cc2cc3ccccc3o2)CC1`, the inhibition was -6.23% (inactive).
The result for `O=C1/C(=C\c2ccc([N+](=O)[O-])cc2)CS(=O)(=O)C/C1=C/c1ccc([N+](=O)[O-])cc1` reads 85.3% (active); that for `C=CCOc1ccc(/C=C2\SC(=S)N(CCC(=O)O)C2=O)cc1`, 61.2% (active); that for `C/C(=N\NC(=O)c1cc2c(s1)CCC(C)C2)c1cccnc1` (stereo unspecified), -16.9% (inactive).
In the case of `CC(=O)c1ccc(Oc2cc(C)nc(-n3nc(C)cc3C)n2)cc1`, the inhibition is 83.7% (active).
With `COc1cccc2c1C(=O)c1c(O)c3c(c(O)c1C2=O)CC(O)(C(C)=NNC(=O)c1ccc(Cl)c(Cl)c1)CC3OC1CC(N)C(O)C(C)O1` (stereo unspecified), the inhibition is 82.4% (active).
Take `O=C(CSc1ncnc2sccc12)N1CCN(C(=O)c2cccs2)CC1`: the inhibition is 9.5% (inactive).
Take `Cc1ccc(CCC(=O)Nc2ncc(Cc3cc(Cl)ccc3Cl)s2)o1`: the inhibition was 89.3% (active).
On to `CCC(C)(O)C(=O)OC1C(=O)OC2CC3C(C)=CC(=O)C(O)C3(C)C3C4(O)OCC23C1C(C)C4O` (stereo unspecified), for which the inhibition was 83% (active).
The result for `CN(CCO)c1ccc(/C=N/Nc2nncc3ccccc23)cc1` reads 72.6% (active).
The result for `COC(=O)Cc1[nH]n(-c2nc3ccccc3s2)c(=O)c1C(C)=Nc1ccc(OC)cc1` reads 80.6% (active).
Regarding `Clc1ccc2nc(-c3ccccc3)nc(C(Cl)Cl)c2c1`, the inhibition is 89.1% (active).
The result for `CCOc1cc(NS(=O)(=O)c2ccc(OC)cc2)c(OCC)cc1NC(C)=O` reads -19.5% (inactive); that for `Cc1cc(NC(=O)/C=C/C(=O)N(CC(=O)NC2CCCC2)c2ccc(F)cc2)no1`, 15.5% (inactive).
As for `CC(C)(C)c1ccc(Oc2ccc(N)cc2)cc1`, the inhibition is 85.6% (active).
`O=C(NNC(=O)c1ccccc1O)c1ccccc1O`: the inhibition is 62.2% (active).
